Screens (PubChem)
Shown are actives, neighbours in structure and some others; about 2.2% of the full set was active somewhere.
PLCb3 inh = inhibitors of human phospholipase C beta3; Q01970; Purified PLC-beta3, fluorogenic substrate, fluorescence; inhibition, % at 12.2 µM; 370,000 tested, 0.18% active; AID 720704; in the data active = inhibition above about 11%;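 note: 0% = median of compound wells on plate and 100% = full blocker control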
GC-A act = GC-A (human) enzyme activation. activation, % at 10 µM. P16066. AID 1671463. 370,000 tested, 0.14% active. HEK293 GC-A cells, cGMP TR-FRET, EC30 ANP; 0% at EC30 ANP, 100% saturating ANP; in the data active = activation above about 40%
Rce1 inh = inhibitors of yeast Ras-converting enzyme. Q03530. calls only. AID 2563. 290,000 tested, 0.27% active. yeast membranes, quenched prenylated peptide cleavage fluorescence;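 active = fall in fluorescence gain of 50% or more versus controls, with final raw signal at or below 3038400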;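 note: plate controls were neutral control wells for no effect and wells lacking membranes for full effect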
Target sequence (Q03530 whole entry, looked up): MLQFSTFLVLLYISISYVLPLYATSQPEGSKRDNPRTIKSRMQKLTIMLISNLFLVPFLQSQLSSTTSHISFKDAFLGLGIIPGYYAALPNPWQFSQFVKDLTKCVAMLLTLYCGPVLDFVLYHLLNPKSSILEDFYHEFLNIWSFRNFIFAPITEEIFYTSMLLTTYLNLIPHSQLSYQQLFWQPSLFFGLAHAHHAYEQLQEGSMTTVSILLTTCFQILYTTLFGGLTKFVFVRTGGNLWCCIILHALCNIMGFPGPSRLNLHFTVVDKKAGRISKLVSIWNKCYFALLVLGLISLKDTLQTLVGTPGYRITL
M18AAP inhibitor = PfM18AAP enzyme inhibition; recombinant PfM18AAP, H-Glu-NHMec fluorogenic cleavage; inhibition, % at 7.35 µM; AID 1822; 290,000 tested, 1.2% active;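 active = inhibition above the campaign mean inhibition over all tested compounds plus 3 SD, cut at about 28% in these data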;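 note: 0% = plate median of test compound wells and 100% = 2 mM ZnCl2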
NPR2 activator = GC-B (human) receptor activation; P20594; HEK293-GC-B cells, CNP EC30, cGMP TR-FRET; 0% at EC30 CNP, 100% saturating CNP; activation, % at 10 µM; 370,000 tested, 0.11% active;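 active = activation at 10 µM reaching about 35% in either raw or pattern-adjusted values, limit read from the data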
PLCg1 inh = blocks human PLC-gamma1 enzyme activity; inhibition, % at 12.2 µM; AID 720700; 370,000 tested, 0.84% active; purified PLC-gamma1, fluorogenic substrate, fluorescence
PLCg1 ctr = counter-screen for PLC-beta3 inhibitors: inhibitors of human PLC-gamma1; AID 743258; shares compounds with PLCg1 inh; 3,300 tested, 3.1% active; inhibition, % at 12.3 µM; purified PLC-gamma1, fluorogenic substrate, fluorescence
PLCb3 confirm = human PLC-beta3 inhibition, confirmation; shares compounds with PLCg1 inh; 3,300 tested, 1% active; purified PLC-beta3, fluorogenic substrate fluorescence; AID 743261; inhibition, % at 12.3 µM; in the data active = inhibition above about 11%
* marks the source's active call; other numbers are inactive results; i = inactive; . = not tested or not shown; ! = not confirmed by another sample. Cut-off read from the data, not from the text of the source, unless noted: active = inhibition above about 9.5%; inactive = the rest.

SMILES	PLCb3 inh	GC-A act	Rce1 inh	M18AAP inhibitor	NPR2 activator	PLCg1 inh	PLCg1 ctr	PLCb3 confirm
Cc1sc2ncn(CC(=O)NCCN3CCOCC3)c(=O)c2c1S(=O)(=O)N1CCC(C)CC1	3.4	5.2	i	0.4	1.1	11.2*	-8.1	-5.4
CN(Cc1nc2ccccc2[nH]1)C(=O)C1CCC(=O)N(C2CCCC2)C1 (stereo not drawn)	-2.4	-2.1	i	6.0	10.3	9.8*	-1.4	1.6
COc1ccc(OC)c(S(=O)(=O)N2CCC(c3cn4ccccc4n3)CC2)c1	-138.1	-2.3	.	.	-1.8	-105.5	.	.
O=C(C[C@H]1CC[C@@H]2[C@H](COC[C@@H](O)CN2C(=O)C2CC2)O1)NCc1ccccc1Cl	0.0	2.9	.	.	3.1	-0.9	.	.
COC(=O)[C@]12C[C@H](CC(=O)NCC3CCCCC3)C(=O)N(Cc3ccccc3)C1=C[C@H](C(C)C)O[C@@H]2C1CC1	12.4*	-3.1	.	.	-0.9	5.1	-0.6	-0.8
CC(C)NC(=O)CSc1nc2ccccc2n1CC(=O)N1CCc2ccccc21	.	-1.0	i	1.6	-0.3	.	.	.
CCCCCCCCN1C(=O)[C@@H](CC(=O)NCCCOCCCC)C[C@@]2(C(=O)OC)C1=C[C@H](C(C)(C)C)O[C@@H]2C	1.7	-5.8	.	.	-0.1	-3.9	.	.
O=C1CCCN1c1ccc(S(=O)(=O)N2CCCCC2)cc1[N+](=O)[O-]	2.7	-1.1	i	-15.3	4.8	2.6	.	.
C[C@H]1[C@H](N(Cc2ccccc2)Cc2ccccc2)CC[C@@]23CCCN2C(=O)CCC[C@@H]13	0.8	-1.9	.	.	-3.1	1.0	.	.
Cn1c(SCC(=O)NC2(C#N)CCCCC2)nnc1-c1cccnc1	-1.5	0.9	i	-1.2	1.2	12.0*	-8.5	-4.9
COC(=O)CSc1nc2sc3c(c2c(=O)n1-c1ccc(OC)cc1)CCN(C)C3	-59.2	19.6	i	15.6	0.4	-41.7	.	.
O=C(O)c1cccc(-c2ccc(/C=c3/sc4nc5ccccc5n4c3=O)o2)c1	-12.7	-0.5	i	9.4	0.9	18.1*	-182.1	-176.5
Cc1ccc(S(=O)(=O)NC2=C(N3CCN(c4ccccc4F)CC3)C(=O)c3ccccc3C2=O)cc1	0.8	-4.3	i	-10.7	-3.6	14.6*!	9.8*	8.3
COc1cc(/C=C2\C(=O)N(c3ccccc3)N=C2C)ccc1Oc1ccc([N+](=O)[O-])cc1[N+](=O)[O-]	4.0	4.1	.	10.1	3.2	10.0*	1.7	-1.3
Cc1ccc(S(=O)(=O)N2[C@@H](c3ccc(Cl)cc3)C(C(=O)O)=CC[C@H]2c2ccc(Cl)cc2)cc1	-7.5	-2.1	.	.	0.4	9.8*	-4.2	-4.5
Cc1ccc(NC(=O)C2=C(O)c3sccc3N(C)S2(=O)=O)cc1	-3.6	-0.3	i	-6.9	0.4	-1.4	.	.
Cc1ccc(N2C(=O)CC3(CCCC3)CC2=O)cc1	10.9*	3.4	i	2.2	4.5	9.0	1.4	2.2
CC(c1nnc(SCn2nnc3ccccc3c2=O)n1-c1ccc(Cl)cc1)N(C)C (stereo not drawn)	12.1*	-4.6	i	3.0	-2.4	3.3	-3.0	1.8
O=S(Cc1cc(Oc2ccccc2)nc(-c2ccccc2)n1)c1ccccc1 (stereo not drawn)	3.8	-6.1	i	3.0	-7.2	13.5*	1.1	2.5
COC(=O)C1=C(C(=O)OC)[C@@H]2N(C)c3ccc(OC)cc3[C@@]23C[C@@H](C(=O)OC)N(C(=O)CC(C)C)C3=N1	7.1	-9.4	i	.	-16.8	9.6*	-4.0	0.9
Cc1ccc(S(=O)(=O)N2CCC(C(=O)NCc3cccnc3)CC2)cc1	-3.7	0.6	i	0.9	0.2	4.1	.	.
COC(=O)[C@H](C(C)C)N(CCc1cn(Cc2ccccc2)nn1)S(=O)(=O)c1ccccc1Br	2.8	0.4	.	.	3.6	0.0	.	.
Cc1ccc(S(=O)(=O)N2CCC(C(=O)NNC(=O)c3ccncc3)CC2)cc1	11.6*	-2.1	i	-14.2	-0.4	8.9	-6.0	-3.9
O=C(Cn1cnc2ccccc2c1=O)N1CCN(C(=O)C2CCCO2)CC1 (stereo not drawn)	-0.5	3.1	.	.	-4.6	-1.3	.	.
Cc1ccc(-c2nnc(NC(=O)COc3ccc(F)cc3Cl)o2)cc1C	0.8	-5.1	.	.	-7.1	-0.7	.	.
